# Test results reported in PubChem BioAssay (EPA / NIEHS).
# Active and inactive are the calls of the source. The calls were made as follows: active = hit-call score of the fitted dose curve at least 0.9, where 1 is the maximum; inactive = score below 0.9.
# Assay: CCTE_Shafer_MEA_acute_cross_correlation_HWHM: CCTE's Neural Acute Assay for Cross Correlation at Half Width at Half Maximum, Shafer Lab (AID 2284026)
# Method: CCTE_Shafer_MEA_acute assay is conducted using Axion Biosystems 48 well microelectrode array (MEA) plates and Maestro recording system. Each well of the MEA plate contains a grid of 16 microelectrodes embedded in the culture surface. Electrically active cells, such as neurons, can be cultured over the electrodes, and electrical activity in these cells can be recorded extracellularly. The spontaneous firing of neurons is captured from each electrode on a microsecond timescale providing both temporally and spatially precise data. […] The CCTE_Shafer_MEA_acute assay uses primary cultures of rat cortical neurons. As these cultures mature over time, neural networks develop functional activity and form cohesive networks in which electrical activity can be highly coordinated. Baseline 40-minute recordings are made on days post-plating 13 or 15, followed by a secondary 40-minute recording after chemical exposure.CCTE_Shafer_MEA_acute_cross_correlation_HWHM is a component of the CCTE_Shafer_MEA_acute assay. It measures the distance along the x-axis (phase lag) from the left half maximum height to the center of the cross-correlogram of action potential firing during a recording in a microelectrode array (MEA) using Axion Biosystems Maestro 768 channel amplifier with the AxIS adaptive spike detector. Smaller values indicate a narrower correlogram (greater synchrony). The recordings before and after chemical treatment are used to calculate a percent change in the half width at half maximum of the cross-correlogram in each well.Data from the assay component CCTE_Shafer_MEA_acute_cross_correlation_HWHM was analyzed into 1 assay endpoint. This assay endpoint, CCTE_Shafer_MEA_acute_cross_correlation_HWHM, was analyzed in the negative analysis fitting direction relative to DMSO as the negative control and baseline of activity. Using a type of functional reporter, gain or loss-of-signal activity can be used to understand electrical activity.
# Spontaneous activity in the cortical cultures was recorded using an Axion Biosystems Maestro 768 channel amplifier and Axion Integrated Studios (AxIS) v1.8 (or later) software. The amplifier recorded from all channels simultaneously (gain = 1200 x; sampling rate = 12.5 kHz/channel): raw signals were filtered with a Butterworth band-pass filter (300-5000 Hz), which filters out slower local field potentials leaving only fast potentials, i.e., "spikes", arising from extracellular currents associated with action potentials (Pine 2006; Wheeler and Nam 2011). On-line spike detection of filtered signals was conducted with the AxIS adaptive spike detector, using a threshold of 8x the root mean squared (rms) noise on each channel. Any electrodes with rms noise levels greater than 5 uV were grounded (e.g., no data were recorded). Once grounded, an electrode was grounded for the duration of the experiment. All recordings were conducted at 37 C. Wells were deemed usable if on the day of the exposure >/= 10 electrodes were active (defined as >/= 5 spikes/min). On DIV 13 or 15, a minimum of three wells from one cortical culture preparation were treated with each compound (0.03-40 uM). Prior to recording baseline activity, each mwMEA plate was placed in the Maestro at 37 C and allowed to sit for 20 min while firing rates stabilized. Baseline activity (40 min) was recorded before the addition of each compound. An additional 40 min of spontaneous activity was recorded in the presence of each compound. Changes in network parameters relative to baseline were assessed following compound treatment.
Compound,outcome,AC50
CCNc1nc(N)nc(Cl)n1,inactive,–
O=C(O)c1ccccc1,inactive,–
CC(C)(c1ccc(O)cc1)c1ccc(O)cc1,–,28.6 µM (active)
CSC(=O)c1cccc2nnsc12,inactive,–
N#CSCSc1nc2ccccc2s1,–,23.9 µM (active)
CC1(C)C(C=C(Cl)Cl)C1C(=O)OCc1cccc(Oc2ccccc2)c1 (centres undefined),inactive,–
CC(C)CCCCCCc1ccc(O)cc1,–,20 µM (active)
O=C(c1ccccc1)C1CCCCC1,–,8.12 µM (active)
O=C(c1ccc(O)cc1O)c1ccc(O)cc1O,inactive,–
CCCCC(CC)CN1C(=O)C2C3C=CC(C3)C2C1=O (centres undefined),inactive,–
C=CCOC(Cn1ccnc1)c1ccc(Cl)cc1Cl (centres undefined),–,5.57 µM (active)
CCCN(CCC)c1c([N+](=O)[O-])cc(C(F)(F)F)c(N)c1[N+](=O)[O-],inactive,–
C#CCOC(=O)[C@@H](C)Oc1ccc(Oc2ncc(Cl)cc2F)cc1,inactive,–
CC(C)(C)[C@@H](O)[C@@H](Cc1ccc(Cl)cc1)n1cncn1,inactive,–
O=C(Nc1ccc([N+](=O)[O-])cc1Cl)c1cc(Cl)ccc1O,–,1.08 µM (active)
Cc1nn(C)c(Oc2ccccc2)c1C=NOCc1ccc(C(=O)OC(C)(C)C)cc1,–,4.36 µM (active)
OB(O)O,inactive,–
COC(=O)c1ccccc1C(=O)O,inactive,–
Oc1ccc(C(c2ccc(O)cc2)C(Cl)(Cl)Cl)cc1,–,6.85 µM (active)
